Measured values reported in article PMC4336329 (PLoS ONE, 2015).
The campaign covered roughly 310,000 compounds. About 14,000 (4.5%) showed an effect of 50% or more. The effect is printed as a negative number. Shown is part of a subset that was picked to be rich in strong results.

Molecular target: human ether-à-go-go-related gene (hERG) potassium channel (human, UniProt Q12809)
Assay: primary screen, population patch clamp on CHO cells stably expressing hERG; higher = less effect of the substance
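Note: peak tail current of the secondary pulse compared with the same well before compound.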

Chain of human ether-à-go-go-related gene (hERG) potassium channel (Q12809 whole entry, looked up): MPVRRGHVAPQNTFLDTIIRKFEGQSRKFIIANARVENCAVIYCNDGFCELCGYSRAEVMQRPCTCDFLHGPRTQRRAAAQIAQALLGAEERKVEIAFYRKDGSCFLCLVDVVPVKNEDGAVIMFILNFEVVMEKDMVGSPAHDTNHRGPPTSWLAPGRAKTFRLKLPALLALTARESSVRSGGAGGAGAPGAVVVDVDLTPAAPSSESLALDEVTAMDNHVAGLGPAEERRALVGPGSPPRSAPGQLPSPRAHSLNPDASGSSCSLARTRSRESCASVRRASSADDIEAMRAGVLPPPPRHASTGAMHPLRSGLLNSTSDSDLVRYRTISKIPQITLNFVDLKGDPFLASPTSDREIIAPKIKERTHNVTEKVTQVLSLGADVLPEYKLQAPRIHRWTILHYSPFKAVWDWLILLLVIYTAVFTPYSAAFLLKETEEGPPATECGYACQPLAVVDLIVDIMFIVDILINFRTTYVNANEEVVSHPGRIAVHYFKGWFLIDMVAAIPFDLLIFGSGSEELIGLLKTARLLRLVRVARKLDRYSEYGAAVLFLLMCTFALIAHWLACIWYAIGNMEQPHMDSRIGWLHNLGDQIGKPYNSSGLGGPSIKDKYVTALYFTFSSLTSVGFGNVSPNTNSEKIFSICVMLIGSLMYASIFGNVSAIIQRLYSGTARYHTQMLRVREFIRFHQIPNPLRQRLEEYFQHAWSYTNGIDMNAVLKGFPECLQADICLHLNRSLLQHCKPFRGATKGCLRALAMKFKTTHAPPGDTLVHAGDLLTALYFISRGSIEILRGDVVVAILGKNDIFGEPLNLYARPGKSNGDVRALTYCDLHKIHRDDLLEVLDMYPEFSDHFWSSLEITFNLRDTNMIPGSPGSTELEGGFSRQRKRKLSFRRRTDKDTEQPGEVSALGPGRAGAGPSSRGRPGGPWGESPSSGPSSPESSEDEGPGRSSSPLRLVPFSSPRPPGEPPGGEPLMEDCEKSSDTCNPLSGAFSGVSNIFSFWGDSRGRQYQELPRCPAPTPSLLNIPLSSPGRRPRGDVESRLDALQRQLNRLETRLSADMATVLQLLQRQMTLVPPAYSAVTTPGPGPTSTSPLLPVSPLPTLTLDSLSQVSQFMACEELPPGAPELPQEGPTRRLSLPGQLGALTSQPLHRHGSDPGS

Question: `CN1CCN(c2ccc(C(=O)c3ccccc3)cc2[N+](=O)[O-])CC1` was tested. Which “hERG current change (%, negative = inhibition) at 10uM” value did it give?
Answer: -53.1%

Question: How did the “hERG current change (%, negative = inhibition) at 10uM” value turn out when `CC(=O)c1cccc(OCC(=O)N2CCN(CC(=O)Nc3cccc(F)c3)CC2)c1` was run?
Answer: -42.2%

Question: For `O=C(CN1CCOCC1)Nc1ccccc1`, which “hERG current change (%, negative = inhibition) at 10uM” value is on record?
Answer: 13.8%

Question: Which “hERG current change (%, negative = inhibition) at 10uM” value does the source give for `COc1ccccc1C1=NCc2nnc(C)n2-c2ccc(Cl)cc21` here?
Answer: 3.01%

Question: `COC(=O)C1C(O)CCC2CN3CCc4c([nH]c5ccccc45)C3CC21` (stereo not shown) was tested. Which “hERG current change (%, negative = inhibition) at 10uM” value did it give?
Answer: -21.1%

Question: Which “hERG current change (%, negative = inhibition) at 10uM” value does the source give for `Cc1c(OCC(=O)N2CCC(C(N)=O)CC2)ccc2c3c(c(=O)oc12)CCC3` here?
Answer: 7.25%

Question: `O=c1c2c(ncn2C2CCCC2)n(Cc2ccccc2)c(=O)n1CCOc1ccccc1` was tested. Which “hERG current change (%, negative = inhibition) at 10uM” value did it give?
Answer: -8.64%

Question: `COC(=O)c1cccc(Oc2cccc(C(F)(F)F)c2)n1` was tested. Which “hERG current change (%, negative = inhibition) at 10uM” value did it give?
Answer: 13%

Question: How did the “hERG current change (%, negative = inhibition) at 10uM” value turn out when `Cc1ccc(-c2cc(-c3ccccc3)nc(N(C)N)n2)cc1` was run?
Answer: 16.7%

Question: With `Cc1c(/C=N\NC(=O)C2(C)CC2(Cl)Cl)cnn1C` (stereo not shown) as the molecule, how does the “hERG current change (%, negative = inhibition) at 10uM” value read?
Answer: 5.55%

Question: Which “hERG current change (%, negative = inhibition) at 10uM” value does the source give for `Cc1cc2oc(C(=O)NC3CCS(=O)(=O)C3)c(C)c2cc1C` (stereo not shown) here?
Answer: 2.69%

Question: Which “hERG current change (%, negative = inhibition) at 10uM” value does the source give for `Cc1cc(/C=N/NC(N)=O)c(C)n1-c1ccc(F)cc1` here?
Answer: -2.06%

Question: `COc1ccc2c(c1)c(C(=O)N/N=C/c1ccc(Br)cc1)c(C)n2C` was tested. Which “hERG current change (%, negative = inhibition) at 10uM” value did it give?
Answer: -64.1%

Question: `c1ccc(-c2nnc3ccc(N4CCC5(CC4)OCCO5)nn23)cc1` was tested. Which “hERG current change (%, negative = inhibition) at 10uM” value did it give?
Answer: -46.8%

Question: `COCCn1c(SCC(=O)Nc2ccccc2OC)nc2ccccc2c1=O` was tested. Which “hERG current change (%, negative = inhibition) at 10uM” value did it give?
Answer: -40.1%

Question: With `COc1ccc(Cl)cc1NC(=O)Nc1cc(C)on1` as the molecule, how does the “hERG current change (%, negative = inhibition) at 10uM” value read?
Answer: 0.43%

Question: `O=S(=O)(Nc1cc(F)ccc1F)c1cccc2nonc12` was tested. Which “hERG current change (%, negative = inhibition) at 10uM” value did it give?
Answer: -83.6%

Question: With `CC(OCCN1CCCC1)(c1ccc(F)cc1)c1ccc(F)cc1.Cl` as the molecule, how does the “hERG current change (%, negative = inhibition) at 10uM” value read?
Answer: -63.1%

Question: With `Cc1nc(SCC(=O)N2CCOCC2)c2c(=O)n(C)c(=O)n(C)c2n1` as the molecule, how does the “hERG current change (%, negative = inhibition) at 10uM” value read?
Answer: 0.699%

Question: With `Cc1ccc(CNC(=O)CCCNS(=O)(=O)c2cccc3nonc23)cc1` as the molecule, how does the “hERG current change (%, negative = inhibition) at 10uM” value read?
Answer: -11.4%

Question: With `CCCCc1cc(=O)oc2cc(OCC(=O)NCCN3CCOCC3)c(Cl)cc12` as the molecule, how does the “hERG current change (%, negative = inhibition) at 10uM” value read?
Answer: 1.96%

Question: Which “hERG current change (%, negative = inhibition) at 10uM” value does the source give for `Cc1ccc(Cl)cc1N1CCN(C(=O)c2ccc(CS(=O)Cc3ccc(Cl)cc3)o2)CC1` (stereo not shown) here?
Answer: 13.9%

Question: `COc1ccc(-c2cnnc(N/N=C/c3ccc(O)c(O)c3)n2)cc1` was tested. Which “hERG current change (%, negative = inhibition) at 10uM” value did it give?
Answer: 2.82%

Question: For `CN(Cc1ccccc1)S(=O)(=O)c1ccc(Cl)c(C(=O)NCc2cccnc2)c1`, which “hERG current change (%, negative = inhibition) at 10uM” value is on record?
Answer: -32.8%

Question: How did the “hERG current change (%, negative = inhibition) at 10uM” value turn out when `CCc1nc(C)ccc1OCC(=O)N(CC)CC.O.O=C(O)C(=O)O` was run?
Answer: -30.9%

Question: Which “hERG current change (%, negative = inhibition) at 10uM” value does the source give for `CCN1CCCC1CNS(=O)(=O)c1ccc(F)c(Cl)c1` (stereo not shown) here?
Answer: 9.12%

Question: How did the “hERG current change (%, negative = inhibition) at 10uM” value turn out when `O=C(CSc1nnc(-c2ccc(Cl)cc2)n1Cc1ccco1)NCc1ccc2c(c1)OCO2` was run?
Answer: -75.3%

Question: For `O=C(NCc1ccccc1)c1ccc(F)c(S(=O)(=O)N2CCOCC2)c1`, which “hERG current change (%, negative = inhibition) at 10uM” value is on record?
Answer: -17.4%

Question: Which “hERG current change (%, negative = inhibition) at 10uM” value does the source give for `Cc1ccc(N2CC(C(=O)N3CCOCC3)CC2=O)cc1C` (stereo not shown) here?
Answer: 6.52%

Question: For `Cc1cc(-c2cc(-c3ccc(Cl)cc3)nc(N)c2C#N)co1`, which “hERG current change (%, negative = inhibition) at 10uM” value is on record?
Answer: -1.55%

Question: How did the “hERG current change (%, negative = inhibition) at 10uM” value turn out when `Cc1ccc(S(=O)(=O)NC(C)(C)CN2CCCCC2)cc1` was run?
Answer: 3.77%

Question: Which “hERG current change (%, negative = inhibition) at 10uM” value does the source give for `COCCNC(=O)CSc1nc2ccc(N3CCOCC3)cc2c(=O)n1CCc1ccccc1` here?
Answer: -55.1%

Question: For `CN(C)CCCNC(=O)c1ccc(Cl)c(S(=O)(=O)N2CCCCCC2)c1.Cl`, which “hERG current change (%, negative = inhibition) at 10uM” value is on record?
Answer: -72.4%

Question: Which “hERG current change (%, negative = inhibition) at 10uM” value does the source give for `CC1CCCCC1NC(=O)COC(=O)/C=C/c1ccco1` (stereo not shown) here?
Answer: -1.9%

Question: `O=C(c1ccc(Cl)cc1)N1CCC(C(=O)N2CCN(c3ncccn3)CC2)CC1` was tested. Which “hERG current change (%, negative = inhibition) at 10uM” value did it give?
Answer: -56.6%

Question: How did the “hERG current change (%, negative = inhibition) at 10uM” value turn out when `CSc1nnc(-c2ccc(S(=O)(=O)N3CCOCC3)cc2)n1C` was run?
Answer: -25%

Question: With `CCCn1nnc(NC(=O)c2ccc(Cl)cc2Cl)n1` as the molecule, how does the “hERG current change (%, negative = inhibition) at 10uM” value read?
Answer: 2.23%

Question: With `COc1ccccc1C(=O)Nc1ccnn1C1CCN(Cc2ccc3nonc3c2)CC1` as the molecule, how does the “hERG current change (%, negative = inhibition) at 10uM” value read?
Answer: -72.1%

Question: With `CCN1CCN(S(=O)(=O)c2ccc3c(c2)NC(=O)CS3)CC1` as the molecule, how does the “hERG current change (%, negative = inhibition) at 10uM” value read?
Answer: 19.9%

Question: How did the “hERG current change (%, negative = inhibition) at 10uM” value turn out when `CSc1ccc(/C=N/NC(=O)CN2CCN(Cc3ccc(C)cc3)CC2)cc1` was run?
Answer: -63.2%

Question: `CCOc1ncccc1C(=O)N(CC)CC(=O)NCc1ccc(F)cc1` was tested. Which “hERG current change (%, negative = inhibition) at 10uM” value did it give?
Answer: 7.12%

Question: With `CCOc1ccc(NC(=O)CN2CCN(C(=O)C3CCCO3)CC2)cc1` (stereo not shown) as the molecule, how does the “hERG current change (%, negative = inhibition) at 10uM” value read?
Answer: -32.6%

Question: `Clc1ccc(Cn2cccc2C2=NCCO2)cc1` was tested. Which “hERG current change (%, negative = inhibition) at 10uM” value did it give?
Answer: 4.69%

Question: Which “hERG current change (%, negative = inhibition) at 10uM” value does the source give for `O=C(Nc1cccc(F)c1)C1C2C=CC3(CN(CCCN4CCOCC4)C(=O)C13)O2` (stereo not shown) here?
Answer: -8.87%

Question: How did the “hERG current change (%, negative = inhibition) at 10uM” value turn out when `COc1ccc(NC(=O)COC(=O)c2ccc(NS(=O)(=O)/C=C/c3ccccc3)cc2)cc1` was run?
Answer: 0.149%

Question: How did the “hERG current change (%, negative = inhibition) at 10uM” value turn out when `COc1cccc(OCCn2cc(C=O)c3ccccc32)c1` was run?
Answer: 15.2%
